Drawing on PubChem BioAssay (Tox21), this text covers Potency, outcome and activity change, negative = cytotoxicity for 33 compounds.

Test [1] in a line: qHTS assay to identify small molecule agonists of the androgen receptor (AR) signaling pathway in the presence of an antagonist - cell viability counter screen (AID 1259379). Further: nearly all actives have a fitted effect of over 25% in size. Further: potency means the concentration at half of the fitted maximal effect.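 On activity change, negative = cytotoxicity: MDA-kb2 human breast cancer cells carrying an MMTV luciferase reporter; series mostly up to about 92 µM.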 Put shortly: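 Viability counter screen: CellTiter-Fluor fluorescence, measured in the same wells as the luciferase read-out. MDA-kb2 cells, 3,000/well, with nilutamide at 3.0uM final and compounds at 15 concentrations, 16 hr at 37C, 0% CO2.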
A general note: In qHTS, concentration-response curves come from the screen itself.

A short description of test [2]: qHTS assay to identify small molecule antagonists of the estrogen receptor beta (ER-beta) signaling pathway - cell viability counter screen (AID 1259382).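 Further: HEK293T cells carrying ER-beta-UAS-bla reporter stimulated with estradiol; series mostly up to about 92 µM; nearly all actives have a fitted effect of over 55% in size.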 Put shortly:
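Luminescent ATP read-out (CellTiter-Glo, 30 min, RT) taken in the same wells as the bla reporter assay. HEK293T ER-beta-UAS-bla cells in 2% charcoal-stripped FBS were exposed to compounds with 1nM E2 for 16 hr at 37C.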

Test [3] is described as follows: qHTS assay to identify small molecule agonists of the estrogen receptor alpha (ER-alpha) signaling pathway in the presence of an antagonist - cell viability counter screen (AID 1259386).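 Further: cells exposed to compounds for 22 h at 37 °C before the viability read; nearly all actives have a fitted effect of over 30% in size.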 Further: potency means the concentration at half of the fitted maximal effect. On activity change, negative = cytotoxicity: series mostly up to about 92 µM. The method in brief:
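Read-out: CellTiter-Fluor fluorescence after 1hr reagent incubation, measured in the same wells as the luciferase readout. VM7Luc4E2 cells were exposed to 15 compound concentrations with 10.0nM ICI-182,780 for 22hr at 37C.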

Test [4] is described as follows: qHTS assay to identify small molecule agonists or antagonists of the thyroid stimulating hormone receptor (TSHR) signaling pathway - wild type cell line counter screen (AID 1259384; calls by dose curve). Put shortly:
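Wild-type Hek293 cells, 800/well, 18 h at 37C, then compound with Ro20-1724 for 30 min RT. cAMP by HTRF (cAMP-d2/anti-cAMP cryptate), 1 h RT, fluorescence read. 15 concentrations, triplicates.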

Test [5] has as its target Thyrotropin receptor (Homo sapiens) (UniProt P16473). In words: qHTS assay to identify small molecule antagonists of the thyroid stimulating hormone receptor (TSHR) signaling pathway (AID 1259385; calls by dose curve; further: nearly all actives have a fitted effect of over 20% in size). Put shortly: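 TSHR-HEK293 cells (800/well) plated 18 h, then compounds with Ro20-1724 and TSH at 1.5 ng/mL final, 30 min at room temperature. cAMP quantified by HTRF (cAMP-d2/anti-cAMP-cryptate, 1 h); 15 concentrations in triplicate.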

Test [6] addresses Estrogen receptor (Homo sapiens) (UniProt P03372). In words: qHTS assay to identify small molecule agonists of the estrogen receptor alpha (ER-alpha) signaling pathway in the presence of an antagonist (AID 1259383; calls by dose curve; further: top concentration of the series differs between compounds; nearly all actives have a fitted effect of over 15% in size). Put shortly:
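Luciferase luminescence (ONE-Glo, 30min at room temperature) measured in VM7Luc4E2 cells after 22hr compound exposure at 15 concentrations, with 10.0nM ICI-182,780 final present; cells express endogenous ER-alpha and carry four EREs upstream of luciferase.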

Test [7] can be described thus: qHTS assay to identify small molecule agonists of the estrogen receptor beta (ER-beta) signaling pathway - cell viability counter screen (AID 1259380). Further: nearly all actives have a fitted effect of over 30% in size. The method in brief:
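Luminescence read-out (CellTiter-Glo, 30 min, room temp) taken in the same wells as the beta-lactamase reporter assay; ER-beta-UAS-bla HEK293T cells exposed to DMSO-dissolved compounds for 16 hr at 37C in 2% charcoal-stripped FBS medium.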

Test [8] concerns the target Androgen receptor (Homo sapiens) (UniProt P10275). The test is described as follows: qHTS assay to identify small molecule agonists of the androgen receptor (AR) signaling pathway in the presence of an antagonist (AID 1259381; calls by dose curve; further: nearly all actives have a fitted effect of over 15% in size). Put shortly:
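Luciferase read-out (ONE-Glo, 30min room temperature) in MDA-kb2 MMTV-reporter cells; agonist mode run in presence of AR antagonist nilutamide, 3.0uM final. Compounds tested as 15-point series, 16hr exposure at 37C, 0% CO2.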

Unmarked numbers belong to inactive results. Inconclusive results are not listed. The source made the active and inactive calls. Unless noted, the call rests on the fitted dose curve; in most records, active means well fitted curve in the direction sought with a large enough effect in the repeat runs; inconclusive means weak or mixed curves; inactive means no such curve, though single readings can be large; an effect the other way counts as inactive or inconclusive.
On the % scale 0 is the no-effect control and ±100 the full control effect.

Thyrotropin receptor (Homo sapiens), sequence (P16473 whole entry, looked up): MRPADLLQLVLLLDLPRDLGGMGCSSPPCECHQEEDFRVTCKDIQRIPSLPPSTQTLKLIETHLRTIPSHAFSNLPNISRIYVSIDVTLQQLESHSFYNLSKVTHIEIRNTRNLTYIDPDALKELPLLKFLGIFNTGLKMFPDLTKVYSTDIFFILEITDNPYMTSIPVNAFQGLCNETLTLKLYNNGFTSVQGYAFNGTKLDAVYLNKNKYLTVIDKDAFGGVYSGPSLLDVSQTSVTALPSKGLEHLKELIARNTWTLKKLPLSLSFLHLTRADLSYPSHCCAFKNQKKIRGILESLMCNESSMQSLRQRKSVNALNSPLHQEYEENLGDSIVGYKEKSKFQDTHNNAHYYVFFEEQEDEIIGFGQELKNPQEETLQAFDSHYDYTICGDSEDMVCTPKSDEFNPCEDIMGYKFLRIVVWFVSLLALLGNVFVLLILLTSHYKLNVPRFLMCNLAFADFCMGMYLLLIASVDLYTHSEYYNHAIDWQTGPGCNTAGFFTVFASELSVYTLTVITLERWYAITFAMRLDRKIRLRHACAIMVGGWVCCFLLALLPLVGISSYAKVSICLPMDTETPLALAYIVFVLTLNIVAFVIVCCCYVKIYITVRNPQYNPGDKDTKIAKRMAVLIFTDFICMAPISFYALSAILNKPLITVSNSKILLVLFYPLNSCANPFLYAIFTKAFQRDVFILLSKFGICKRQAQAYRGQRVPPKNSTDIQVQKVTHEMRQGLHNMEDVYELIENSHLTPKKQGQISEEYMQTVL
Androgen receptor (Homo sapiens), sequence (P10275 whole entry, looked up): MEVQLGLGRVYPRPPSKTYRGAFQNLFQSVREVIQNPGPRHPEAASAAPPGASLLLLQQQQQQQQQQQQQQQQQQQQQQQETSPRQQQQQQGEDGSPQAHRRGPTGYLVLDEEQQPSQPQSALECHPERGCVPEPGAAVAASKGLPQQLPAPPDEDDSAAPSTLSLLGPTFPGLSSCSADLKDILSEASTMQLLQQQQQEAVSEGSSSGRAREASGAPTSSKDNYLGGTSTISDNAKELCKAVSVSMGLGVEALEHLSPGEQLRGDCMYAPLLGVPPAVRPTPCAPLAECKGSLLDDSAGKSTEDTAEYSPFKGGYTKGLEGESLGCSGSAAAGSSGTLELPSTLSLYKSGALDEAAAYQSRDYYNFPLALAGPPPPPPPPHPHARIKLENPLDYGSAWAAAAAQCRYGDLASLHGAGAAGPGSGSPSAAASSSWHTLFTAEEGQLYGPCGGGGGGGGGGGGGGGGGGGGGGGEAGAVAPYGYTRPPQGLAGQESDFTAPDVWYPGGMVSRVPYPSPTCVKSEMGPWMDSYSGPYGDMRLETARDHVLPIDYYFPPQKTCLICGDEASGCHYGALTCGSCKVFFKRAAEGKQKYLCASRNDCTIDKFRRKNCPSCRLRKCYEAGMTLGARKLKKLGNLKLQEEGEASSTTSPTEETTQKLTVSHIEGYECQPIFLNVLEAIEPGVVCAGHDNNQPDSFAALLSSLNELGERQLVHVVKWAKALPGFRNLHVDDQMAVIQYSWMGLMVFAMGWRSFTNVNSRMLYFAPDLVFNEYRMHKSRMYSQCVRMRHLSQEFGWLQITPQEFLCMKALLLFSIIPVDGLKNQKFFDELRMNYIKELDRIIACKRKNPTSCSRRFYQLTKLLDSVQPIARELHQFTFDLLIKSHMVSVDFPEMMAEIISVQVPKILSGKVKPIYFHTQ
Estrogen receptor (Homo sapiens), sequence (P03372 whole entry, looked up): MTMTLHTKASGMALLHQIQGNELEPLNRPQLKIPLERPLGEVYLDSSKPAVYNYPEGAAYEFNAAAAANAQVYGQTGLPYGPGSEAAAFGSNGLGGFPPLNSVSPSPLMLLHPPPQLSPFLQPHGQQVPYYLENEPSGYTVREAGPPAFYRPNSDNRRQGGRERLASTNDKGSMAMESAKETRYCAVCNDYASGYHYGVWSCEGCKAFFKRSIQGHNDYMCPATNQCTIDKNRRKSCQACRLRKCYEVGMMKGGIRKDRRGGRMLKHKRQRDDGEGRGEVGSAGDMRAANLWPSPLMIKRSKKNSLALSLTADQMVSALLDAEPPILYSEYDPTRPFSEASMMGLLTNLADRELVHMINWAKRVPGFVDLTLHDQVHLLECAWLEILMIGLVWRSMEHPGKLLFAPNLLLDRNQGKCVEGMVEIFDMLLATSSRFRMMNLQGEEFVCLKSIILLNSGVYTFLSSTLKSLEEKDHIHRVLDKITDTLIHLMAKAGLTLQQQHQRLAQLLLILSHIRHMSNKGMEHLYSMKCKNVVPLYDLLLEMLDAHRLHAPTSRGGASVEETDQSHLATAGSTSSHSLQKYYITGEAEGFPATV

As for `CCCn1cc[n+](C)c1C`, the Potency result in test [1] and in test [3] was “inactive” in each case. In addition, the compound was called inactive in test [2].
Turning to `CC(C)(C#N)Nc1nc(Cl)nc(NC2CC2)n1`, the Potency result in test [1] and in test [3] was “inactive” each time. For the same compound, the result in test [2], in test [4] and in test [5] was inactive.
On to `COc1ccnc(CS(=O)c2nc3cc(OC(F)F)ccc3[nH]2)c1OC` (configuration not stated), for which the Potency entry in test [1] and in test [3] was “inactive” each time. Further, the call in test [2], in test [4] and in test [5] was inactive.
Take `CC(C)=CCC/C(C)=C/C#N`: the Potency entry in test [1] and in test [3] was “inactive” throughout. Further, the compound was called inactive in test [2], in test [6], in test [4] and in test [5].
`CCN1C=CN(C)C1C` (configuration not stated): the Potency result in test [1], in test [7] and in test [3] was “inactive” in each case. In addition, the compound was called inactive in test [2], in test [4] and in test [5].
For the compound `CC[N+](CC)(CC(=O)Nc1c(C)cccc1C)Cc1ccccc1` (tested in a mixture with another compound), the Potency result in test [1] and in test [3] was “inactive” throughout. The result in test [2], in test [4] and in test [5] was inactive.
For the compound `O=S(=O)(O)c1cccc2c(S(=O)(=O)O)cccc12`, the Potency result in test [1], in test [7] and in test [3] was “inactive” each time. The result in test [2] and in test [5] was inactive.
`O=S(=O)(O)c1cccc2ccccc12`: the Potency entry in test [1], in test [7] and in test [3] was “inactive” throughout. Further, the compound was classed as inactive in test [2] and in test [5].
Turning to `COc1cc2c(cc1OC)-c1cc3ccc(OC)c(OC)c3c[n+]1CC2`, the figures for the Potency in test [1] and in test [3] were 49 µM (active) and 61.7 µM (active), respectively. The Potency result in test [7] was “inactive”. In addition, the outcome in test [2] was inactive.
As to `C[N+](C)(C)CCCCCCCCCC[N+](C)(C)C`, the Potency entry in test [1] and in test [3] was “inactive” each time. The compound was called inactive in test [2], in test [6] and in test [5].
Regarding `Cc1c(N)c(=O)n(-c2ccccc2)n1C`, the Potency entry in test [1], in test [7] and in test [3] was “inactive” throughout. Also, the outcome in test [2] and in test [5] was inactive.
Turning to `C[N+]1(CC2COC(c3ccccc3)(c3ccccc3)O2)CCCCC1` (configuration not stated), the activity change, negative = cytotoxicity is 4% [at 19 µM] in test [1], 12% [at 19 µM] in test [7], 0.56% [at 19 µM] in test [2] and 7.11% [at 19 µM] in test [3].
As for `Cc1ncc(COP(=O)(O)O)c(C=O)c1O`, the Potency result in test [1] and in test [3] was “inactive” each time. For the same compound, the outcome in test [2], in test [6], in test [4] and in test [5] was inactive.
For `CC(C(=O)O)c1cccc(Oc2ccccc2)c1` (configuration not stated), the Potency result in test [1], in test [7] and in test [3] was “inactive” in each case. In addition, the outcome in test [2] was inactive.
As to `CCN(CC#N)c1cccc(C)c1`, the Potency result in test [1] and in test [3] was “inactive” throughout. The outcome in test [2] and in test [6] was inactive.
Consider `CC(=O)C1CCCCC1=O` (configuration not stated), for which the Potency entry in test [1] and in test [3] was “inactive” throughout. For the same compound, the compound was called inactive in test [2], in test [4] and in test [5].
For `CO[C@@]1(NC(=O)CSC[C@@H](N)C(=O)O)C(=O)N2C(C(=O)O)=C(CSc3nnnn3C)CS[C@@H]21`, the Potency entry in test [1], in test [8] and in test [3] was “inactive” each time. Moreover, the compound was called inactive in test [2], in test [6], in test [4] and in test [5].
Take `O=C(O)CC(C(=O)O)S(=O)(=O)O` (configuration not stated): the Potency result in test [1] and in test [3] was “inactive” in each case. For the same compound, the outcome in test [2], in test [6], in test [4] and in test [5] was inactive.
In the case of `CC(C)(C)C(=O)c1ccccc1`, the Potency entry in test [1] and in test [3] was “inactive” each time. The outcome in test [2], in test [6] and in test [5] was inactive.
Consider `CN(C)C(=O)Oc1ccc[n+](C)c1`, for which the Potency result in test [1] and in test [3] was “inactive” each time. Moreover, the call in test [2], in test [6], in test [4] and in test [5] was inactive.
Regarding `CCCCCCCCCCCCCCC(=O)O`, the Potency entry in test [1] and in test [3] was “inactive” in each case. For the same compound, the result in test [2] and in test [5] was inactive.
For the compound `C[N+]1(C)CCCC(OC(=O)C(O)(c2ccccc2)c2ccccc2)C1` (configuration not stated), the Potency entry in test [1] and in test [3] was “inactive” in each case. Moreover, the outcome in test [2] and in test [6] was inactive.
With `CCCc1nn(C)c2c(=O)[nH]c(-c3cc(S(=O)(=O)N4CCN(C)CC4)ccc3OCC)nc12`, the Potency entry in test [1] and in test [3] was “inactive” throughout. Further, the call in test [2] and in test [5] was inactive.
Turning to `C[N+]12CCC(CC1)C(OC(=O)C(O)(c1ccccc1)c1ccccc1)C2` (configuration not stated), the Potency entry in test [7] and in test [3] was “inactive” in each case. Further, the result in test [2], in test [4] and in test [5] was inactive.
In the case of `CC(C)NNC(=O)c1ccncc1`, the Potency entry in test [1], in test [8] and in test [3] was “inactive” throughout. Besides, the outcome in test [2] and in test [5] was inactive.
Turning to `CCCCCC(C)N` (configuration not stated), the Potency entry in test [1], in test [8] and in test [3] was “inactive” throughout. The compound was classed as inactive in test [2], in test [4] and in test [5].
Regarding `NCCCC[C@H](N[C@@H](CCc1ccccc1)C(=O)O)C(=O)N1CCC[C@H]1C(=O)O`, the Potency entry in test [1], in test [7] and in test [3] was “inactive” in each case. Moreover, the compound was called inactive in test [2].
With `FB(F)F`, the Potency result in test [1] and in test [3] was “inactive” in each case. The call in test [2], in test [4] and in test [5] was inactive.
Regarding `Nc1ccn([C@@H]2O[C@H](CO)[C@@H](O)C2O)c(=O)n1` (some centres not stated), the Potency entry in test [1], in test [7] and in test [3] was “inactive” throughout. The compound was classed as inactive in test [2].
For the compound `CC12CCC(C(=O)C1=O)C2(C)C` (configuration not stated), the Potency result in test [1], in test [7] and in test [3] was “inactive” each time. In addition, the compound was classed as inactive in test [2].
As to `NC(CCC(=O)O)C(=O)O` (configuration not stated), the Potency entry in test [1], in test [7] and in test [3] was “inactive” each time. Further, the compound was called inactive in test [2] and in test [5].
`Cc1ccc(C(=O)c2ccc(CC(=O)O)n2C)cc1`: the Potency result in test [1], in test [8] and in test [3] was “inactive” in each case. Further, the compound was called inactive in test [2], in test [4] and in test [5].
With `NC(=O)NC1N=C([O][Al])NC1=O` (configuration not stated), the Potency entry in test [1], in test [8] and in test [3] was “inactive” throughout. The outcome in test [2] and in test [5] was inactive.
